Activity calls are given as the source filed them. The calls were made as follows: active = hit-call score of the fitted dose curve at least 0.9, where 1 is the maximum; inactive = score below 0.9.
Key:
Details in all cases: mRNA level, 48 h; actives raise or lower the signal
[1] = read-out: Alkaline Phosphatase, Placental (ALPP) gene, ALPP (gene 250); assay: LTEA_HepaRG_ALPP: Life Technologies and Expression Analysis (LTEA) Assay for Alkaline Phosphatase, Placental (ALPP) gene using HepaRG (AID 2283468)
Procedure, shortened: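 ALPP transcript level, measured by qRT-PCR and normalized to three housekeeping genes (ACTB, GAPDH, POLR2A), after 48 h dosing of differentiated HepaRG in serum-free induction medium. Top concentration 100 uM with half-log dilutions (8 points, 0.5% DMSO, duplicates); bidirectional fitting relative to DMSO.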

[2] = read-out: Bcl-2 (BAD) gene, BAD (gene 572); assay: LTEA_HepaRG_BAD: Life Technologies and Expression Analysis (LTEA) Assay for Bcl-2 (BAD) gene using HepaRG (AID 2283469)
Procedure, shortened: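 Read-out: qRT-PCR of BAD mRNA, normalized to three housekeeping genes. Human HepaRG cultures got 48 h chemical exposure in 0.5% DMSO, duplicate eight-point half-log series topping at 100 uM. Gain or loss of signal fitted versus DMSO vehicle.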

[3] = read-out: Bcl-2 (BAX) gene, BAX (gene 581); assay: LTEA_HepaRG_BAX: Life Technologies and Expression Analysis (LTEA) Assay for Bcl-2 (BAX) gene using HepaRG (AID 2283470)
Procedure, shortened: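 qRT-PCR read-out of BAX mRNA, normalized to three housekeeping genes, after 48 h chemical exposure of human HepaRG cells in serum-free induction medium; eight-point half-log series, top 100 uM, 0.5% DMSO vehicle; bidirectional fit versus DMSO.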

[4] = read-out: adenosine kinase (ADK) gene, ADK (gene 132); assay: LTEA_HepaRG_ADK: Life Technologies and Expression Analysis (LTEA) Assay for adenosine kinase (ADK) gene using HepaRG (AID 2283471)
Procedure, shortened: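 HepaRG (human liver), 48 h chemical exposure, 8-pt half-log series, top 100 uM, 0.5% DMSO vehicle. Readout: ADK mRNA by qRT-PCR vs housekeeping genes; bidirectional curve fit relative to DMSO baseline.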

[5] = read-out: Alpha-fetoprotein (AFP) gene, AFP (gene 174); assay: LTEA_HepaRG_AFP: Life Technologies and Expression Analysis (LTEA) Assay for Alpha-fetoprotein (AFP) gene using HepaRG (AID 2283472)
Procedure, shortened: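 qRT-PCR (Fluidigm TaqMan) readout of AFP transcript, normalized to three housekeeping genes, fitted bidirectionally against 0.5% DMSO baseline. HepaRG cells received chemicals for 48 h in serum-free induction medium, top concentration 100 uM, half-log steps.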

BCL2L11 (gene 10018) = assay: LTEA_HepaRG_BCL2L11: Life Technologies and Expression Analysis (LTEA) Assay for Bcl-2 (BCL2L11) gene using HepaRG (AID 2283473)
Procedure, shortened: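 BCL2L11 transcript levels are measured by Fluidigm qRT-PCR, normalized to three housekeeping genes. HepaRG cultures were plated 48 h, then treated 48 h with test chemical (top 100 uM, half-log, 0.5% DMSO vehicle); curves were fitted bidirectionally against DMSO.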

[6] = read-out: Apolipoprotein A-V (APOA5) gene, APOA5 (gene 116519); assay: LTEA_HepaRG_APOA5: Life Technologies and Expression Analysis (LTEA) Assay for Apolipoprotein A-V (APOA5) gene using HepaRG (AID 2283474)
Procedure, shortened: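 APOA5 transcript levels were quantified by qRT-PCR, normalized to three housekeeping genes, after 48 h chemical treatment of HepaRG cells (8 points, 100 uM maximum, half-log steps, 0.5% DMSO). Curves fitted in both directions against vehicle.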

[7] = read-out: Apoptosis regulator Bcl-2 (Homo sapiens) (UniProt P10415); assay: LTEA_HepaRG_BCL2: Life Technologies and Expression Analysis (LTEA) Assay for Bcl-2 gene using HepaRG (AID 2283475)
Procedure, shortened: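 qRT-PCR read-out (Fluidigm TaqMan) of BCL2 transcript, normalised to three housekeeping genes, after 48 h chemical exposure of HepaRG cells; 8-point half-log series, top 100 uM, 0.5% DMSO vehicle. Gain or loss of signal fitted relative to DMSO baseline.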

[8] = read-out: Bcl-2 (BID) gene, BID (gene 637); assay: LTEA_HepaRG_BID: Life Technologies and Expression Analysis (LTEA) Assay for Bcl-2 (BID) gene using HepaRG (AID 2283476)
Procedure, shortened: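 HepaRG, 48 h exposure, 8-pt half-log series, top 100 uM, 0.5% DMSO vehicle, duplicates. Readout: BID mRNA by TaqMan qRT-PCR; housekeeping-normalized; bidirectional curve fit vs DMSO baseline.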

Caspase-3 (Homo sapiens) = Caspase-3 (Homo sapiens) (UniProt P42574); assay: LTEA_HepaRG_CASP3: Life Technologies and Expression Analysis (LTEA) Assay for cysteine-aspartic acid protease (CASP3) using HepaRG (AID 2283477)
Sequence of Caspase-3 (Homo sapiens) (P42574 whole entry, looked up): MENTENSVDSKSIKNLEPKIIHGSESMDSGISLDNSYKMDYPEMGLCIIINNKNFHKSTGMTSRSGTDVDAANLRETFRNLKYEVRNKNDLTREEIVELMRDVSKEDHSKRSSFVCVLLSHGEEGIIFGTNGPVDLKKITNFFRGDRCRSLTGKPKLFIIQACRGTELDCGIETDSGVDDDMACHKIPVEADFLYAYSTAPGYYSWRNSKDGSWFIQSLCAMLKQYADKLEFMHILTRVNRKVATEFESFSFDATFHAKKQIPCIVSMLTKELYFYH
Procedure, shortened: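 Expression of CASP3 was quantified by TaqMan qRT-PCR against three housekeeping genes (ACTB, GAPDH, POLR2A), bidirectionally versus 0.5% DMSO. HepaRG cultures received compounds in duplicate, top 100 uM with half-log steps, for 48 h in serum-free induction medium.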

[9] = read-out: Cytochrome P450 (CYP24A1), CYP24A1 (gene 1591); assay: LTEA_HepaRG_CYP24A1: Life Technologies and Expression Analysis (LTEA) Assay for Cytochrome P450 (CYP24A1) using HepaRG (AID 2283478)
Procedure, shortened: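 mRNA of CYP24A1 quantified by TaqMan qRT-PCR (ACTB/GAPDH/POLR2A normalization) after 48 h chemical exposure of HepaRG cells, top concentration 100 uM, half-log steps, 0.5% DMSO vehicle, duplicates. Curves fitted bidirectionally against DMSO baseline.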

[10] = read-out: cysteine-aspartic acid protease (CASP8), CASP8 (gene 841); assay: LTEA_HepaRG_CASP8: Life Technologies and Expression Analysis (LTEA) Assay for cysteine-aspartic acid protease (CASP8) using HepaRG (AID 2283480)
Procedure, shortened: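 CASP8 transcript measured by TaqMan qRT-PCR with ACTB/GAPDH/POLR2A normalization, after 48 h chemical exposure of HepaRG cells in serum-free induction medium. Eight concentrations, top 100 uM, half-log steps, 0.5% DMSO vehicle; fits in both directions versus DMSO.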

[11] = read-out: Cytochrome P450 (CYP2B6), CYP2B6 (gene 1555); assay: LTEA_HepaRG_CYP2B6: Life Technologies and Expression Analysis (LTEA) Assay for Cytochrome P450 (CYP2B6) using HepaRG (AID 2283481)
Procedure, shortened: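 CYP2B6 transcript level quantified by qRT-PCR against three housekeeping genes, fitted bidirectionally relative to DMSO. HepaRG cultures received chemicals for 48 h, 8-point half-log series from 100 uM in 0.5% DMSO, duplicate wells, serum-free induction medium.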

[12] = read-out: Cytochrome P450 2C19 (Homo sapiens) (UniProt P33261); assay: LTEA_HepaRG_CYP2C19: Life Technologies and Expression Analysis (LTEA) Assay for CYP2C19 using HepaRG (AID 2283482)
Procedure, shortened: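 CYP2C19 transcript levels by qRT-PCR, normalized to three housekeeping genes, in HepaRG cells after 48 h chemical exposure. Eight-point half-log series topping at 100 uM, 0.5% DMSO vehicle. Increases and decreases both fitted against DMSO.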

CYP2C8 (gene 1558) = assay: LTEA_HepaRG_CYP2C8: Life Technologies and Expression Analysis (LTEA) Assay for CYP2C8 using HepaRG (AID 2283483)
Procedure, shortened: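 CYP2C8 expression measured by TaqMan qRT-PCR and normalized to three housekeeping genes. HepaRG cultures were treated for 48 h with an eight-point half-log series topping at 100 uM, vehicle 0.5% DMSO, duplicates; fitted both directions against DMSO.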

CYP2C9 (gene 1559) = assay: LTEA_HepaRG_CYP2C9: Life Technologies and Expression Analysis (LTEA) Assay for CYP2C9 using HepaRG (AID 2283484)
Procedure, shortened: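 CYP2C9 transcript level, quantified by TaqMan qRT-PCR against three housekeeping genes, was fitted bidirectionally relative to 0.5% DMSO. HepaRG cultures were treated 48 h, in duplicate, at eight half-log concentrations topping at 100 uM.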

CYP2E1 (gene 1571) = assay: LTEA_HepaRG_CYP2E1: Life Technologies and Expression Analysis (LTEA) Assay for CYP2E1 using HepaRG (AID 2283485)
Procedure, shortened: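 CYP2E1 transcript was measured by TaqMan qRT-PCR in human HepaRG cultures after 48 h chemical exposure (top 100 uM, half-log steps, 0.5% DMSO vehicle). Housekeeping-gene normalization; gain or loss fitted relative to DMSO baseline.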

CYP4A11 (gene 1579) = assay: LTEA_HepaRG_CYP4A11: Life Technologies and Expression Analysis (LTEA) Assay for CYP4A11 using HepaRG (AID 2283486)
Procedure, shortened: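 Readout is CYP4A11 transcript level by qRT-PCR, normalized to three housekeeping genes and fitted bidirectionally against 0.5% DMSO. Human HepaRG cells were treated 48 h, in duplicate, with an 8-point half-log series topping at 100 uM.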

[13] = read-out: Cytochrome P450 3A4 (Homo sapiens) (UniProt P08684); assay: LTEA_HepaRG_CYP3A4: Life Technologies and Expression Analysis (LTEA) Assay for CYP3A4 using HepaRG (AID 2283487)
Procedure, shortened: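 CYP3A4 transcript measured by TaqMan qRT-PCR and normalized to three housekeeping genes after 48 h chemical exposure of human HepaRG cells. Top concentration 100 uM, half-log steps, 0.5% DMSO vehicle; gain or loss fitted against DMSO baseline.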

[14] = read-out: DNA damage-inducible transcript 3 (DDIT3), DDIT3 (gene 1649); assay: LTEA_HepaRG_DDIT3: Life Technologies and Expression Analysis (LTEA) Assay for DNA damage-inducible transcript 3 (DDIT3) using HepaRG (AID 2283488)
Procedure, shortened: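 qRT-PCR readout (Fluidigm TaqMan), housekeeping-normalized to ACTB, GAPDH, POLR2A. HepaRG cells, 48 h exposure, 8-point half-log series from 100 uM in 0.5% DMSO, duplicates. Gain or loss of signal fitted against DMSO baseline.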

Measured: outcome

Sequence of Apoptosis regulator Bcl-2 (Homo sapiens) (P10415 whole entry, looked up): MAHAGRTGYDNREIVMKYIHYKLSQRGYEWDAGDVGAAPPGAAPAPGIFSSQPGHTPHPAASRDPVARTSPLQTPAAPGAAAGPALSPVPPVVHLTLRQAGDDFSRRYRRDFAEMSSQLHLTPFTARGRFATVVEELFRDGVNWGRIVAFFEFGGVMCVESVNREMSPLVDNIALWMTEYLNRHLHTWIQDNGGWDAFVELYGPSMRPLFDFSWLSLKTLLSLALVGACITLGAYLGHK
Sequence of Cytochrome P450 3A4 (Homo sapiens) (P08684 whole entry, looked up): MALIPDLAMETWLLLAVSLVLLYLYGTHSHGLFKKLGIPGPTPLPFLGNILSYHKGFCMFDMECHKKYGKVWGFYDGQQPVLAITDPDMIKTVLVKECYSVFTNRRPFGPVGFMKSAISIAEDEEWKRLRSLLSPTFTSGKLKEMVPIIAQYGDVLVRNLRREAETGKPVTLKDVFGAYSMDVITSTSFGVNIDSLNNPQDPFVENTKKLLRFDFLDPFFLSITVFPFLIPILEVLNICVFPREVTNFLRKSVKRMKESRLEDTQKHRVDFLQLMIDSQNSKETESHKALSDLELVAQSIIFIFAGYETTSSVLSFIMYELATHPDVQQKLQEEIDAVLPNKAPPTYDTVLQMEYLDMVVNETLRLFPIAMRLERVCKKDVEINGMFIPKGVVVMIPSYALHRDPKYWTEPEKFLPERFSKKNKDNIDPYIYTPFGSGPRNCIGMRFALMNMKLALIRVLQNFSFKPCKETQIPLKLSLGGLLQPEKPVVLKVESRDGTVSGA
Sequence of Cytochrome P450 2C19 (Homo sapiens) (P33261 whole entry, looked up): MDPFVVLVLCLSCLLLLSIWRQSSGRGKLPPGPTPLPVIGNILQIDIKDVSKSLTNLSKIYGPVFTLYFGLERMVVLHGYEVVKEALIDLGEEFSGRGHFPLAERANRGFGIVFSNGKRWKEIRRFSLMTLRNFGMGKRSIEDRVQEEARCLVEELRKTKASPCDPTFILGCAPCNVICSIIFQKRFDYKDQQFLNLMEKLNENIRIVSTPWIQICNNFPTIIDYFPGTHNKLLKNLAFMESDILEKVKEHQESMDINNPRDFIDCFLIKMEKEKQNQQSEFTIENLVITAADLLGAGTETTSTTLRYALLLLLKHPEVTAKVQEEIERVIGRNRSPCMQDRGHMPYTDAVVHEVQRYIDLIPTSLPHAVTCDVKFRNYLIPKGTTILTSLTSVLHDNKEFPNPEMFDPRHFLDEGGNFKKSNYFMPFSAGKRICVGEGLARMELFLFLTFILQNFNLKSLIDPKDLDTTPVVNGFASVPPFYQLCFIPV

O=C(O)c1ccc([N+](=O)[O-])cc1
inactive: [1] | [2] | [3] | [4] | [5] | BCL2L11 (gene 10018) | [6] | [7] | [8] | Caspase-3 (Homo sapiens) | [9] | [10] | [11] | [12] | CYP2C8 (gene 1558) | CYP2C9 (gene 1559) | CYP2E1 (gene 1571) | CYP4A11 (gene 1579) | [13] | [14]
